“And” between values parts separate entries of the source, which are not always exact repeats. Equal entries are not always repeated. This is part of a sample that, as a whole, favours compounds with a hit. Of some 79,000 tested, about 15% had one in any assay. The source holds several records for some structures; these can differ, active in one and inactive in another. The source made the active and inactive calls. Rule as the data show it: active = growth inhibition above about 70%; inactive = the rest.
Legend:
[1] = NCI Yeast Anticancer Drug Screen. Data for the rad50 strain (AID 155);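 also: 0% = growth of vehicle-only cultures of the same strain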; conditions: S. cerevisiae rad50 strain growth inhibition, stronger effect = higher value
Procedure, shortened: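 Yeast carrying a defined DNA repair defect were exposed to test compounds, and growth was compared with vehicle-treated controls to give percent inhibition.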

[2] = NCI Yeast Anticancer Drug Screen. Data for the mec2-1 strain (AID 157); conditions: S. cerevisiae mec2-1 strain, stronger effect = higher value
Procedure, shortened: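 mec2-1 yeast strain, carrying an alteration in DNA damage repair or cell cycle control, was exposed to compounds; growth inhibition was measured relative to vehicle-treated controls.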

[3] = NCI Yeast Anticancer Drug Screen. Data for the sgs1 mgt1 strain (AID 161);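 also: 0% = growth of cultures given vehicle only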; conditions: S. cerevisiae sgs1 mgt1 strain, stronger effect = higher value
Procedure, shortened: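 This yeast growth screen uses a strain with defined DNA-repair lesions; compound-treated growth is compared with vehicle-treated growth.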

[4] = NCI Yeast Anticancer Drug Screen. Data for the cln2 rad14 strain (AID 165);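 also: 0% = growth equal to vehicle treated cultures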; conditions: S. cerevisiae cln2 rad14 strain, stronger effect = higher value
Procedure, shortened: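 Yeast carrying cln2 and rad14 alterations (cell cycle control and DNA damage repair) were exposed to compounds. Growth inhibition was measured against vehicle-treated controls.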

[5] = NCI Yeast Anticancer Drug Screen. Data for the bub3 strain (AID 167); conditions: S. cerevisiae bub3 mutant strain, stronger effect = higher value
Procedure, shortened: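 Compounds were applied to a genetically altered yeast strain carrying a cell-cycle control defect. Growth inhibition was scored against vehicle-treated controls.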

[6] = NCI Yeast Anticancer Drug Screen. Data for the mlh1 rad18 strain (AID 175); conditions: S. cerevisiae mlh1 rad18 strain growth inhibition, stronger effect = higher value
Procedure, shortened: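 Growth inhibition of the yeast strain was measured after compound exposure and expressed relative to vehicle-treated controls. The strain carries defined defects in DNA damage repair.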

[7] = at 5.0 µM (retest, dose inferred, filed as 0.5)
[8] = at 50.0 µM (retest, dose inferred, filed as 5.0)

Measured: growth inhibition

CCCCCCCCCCCCCC1=NCC(c2ccc3ccccc3c2)O1 (centres undefined)
inactive: [1]; [7] -4% | [1]; [8] -13% | [1]; at 50.0 µM -1.9% | [2]; [7] -4% | [2]; [8] -2% | [2]; at 50.0 µM 4.95% | [3]; [7] -4% | [3]; [8] -23% | [3]; at 50.0 µM -12.6% | [4]; [7] -6% | [4]; [8] -27% | [4]; at 50.0 µM 10.3% | [5]; [7] 1% | [5]; [8] -6% | [5]; at 50.0 µM -4.7% | [6]; [7] -2% | [6]; [8] -6% | [6]; at 50.0 µM -1.95%

CC(=O)NC1CCC(C2CCCCC2)CC1C1CCCCC1 (centres undefined)
active: [1]; [8] 85% | [1]; at 50.0 µM 93.6% | [2]; [8] 87% | [2]; at 50.0 µM 95.7% | [3]; [8] 93% | [3]; at 50.0 µM 90.7% | [4]; [8] 82% | [4]; at 50.0 µM 89.7% | [5]; [8] 86% | [5]; at 50.0 µM 95% | [6]; [8] 86% | [6]; at 50.0 µM 92%
inactive: [1]; [7] -2% | [2]; [7] -1% | [3]; [7] 4% | [4]; [7] 1% | [5]; [7] 3% | [6]; [7] -1%

O=C(/C=C/c1ccccn1)c1ccccc1
inactive: [1]; [7] 4% | [1]; [8] 59% | [1]; at 50.0 µM 9.35% and 16.2% | [2]; [7] -13% | [2]; [8] 28% | [2]; at 50.0 µM 40% and 16.4% | [3]; [7] -1% | [3]; [8] 56% | [3]; at 50.0 µM 44.7% and 24.4% | [4]; [7] 5% | [4]; [8] 11% | [4]; at 50.0 µM 7.2% and 26.9% | [5]; [7] -5% | [5]; [8] 23% | [5]; at 50.0 µM 47.2% and 39.9% | [6]; [7] -1% | [6]; [8] 29%
80.7% (active) and 21.1% (inactive): [6]; at 50.0 µM

Reference: PubChem BioAssay (NCI)
